{"source": "PubChem BioAssay AID489025", "about": "(Southern Research Specialized Biocontainment Screening …, 2010)", "note": "Screen size: about 2,300 compounds; about 790 (34%) were called active. The rule behind the calls is not given here. The list shows a part of the results. Entries with a potency or affinity are not part of this list."}
{"assay": "THP-1 cell cytotoxicity, dose response, cytotoxicity control for non-replicating M. tuberculosis project (AID 489025)", "details": "THP-1 cell viability; series mostly up to 40 µM"}
{"smiles": "Cc1ccc(OC(=O)c2sc3ncn(C)c(=O)c3c2C)cc1", "outcome": "inactive"}
{"smiles": "CC(C)CN1C(=O)/C(=C(/C#N)C(=O)NC2CCCCC2)c2ccccc21", "outcome": "inactive"}
{"smiles": "Cc1ccc(NC(=O)CO/N=C/c2ccccc2C)c(C)c1", "outcome": "inactive"}
{"smiles": "COc1cc2[nH]c(Cl)c([N+](=O)[O-])c2cc1OC", "outcome": "inactive"}
{"smiles": "CCOC(=O)c1csc(COc2ccc(OC)cc2)n1", "outcome": "inactive"}
{"smiles": "O=C(NCc1nnc(SC/C=C/c2ccccc2)o1)c1ccco1", "outcome": "inactive"}
{"smiles": "O=C(CCNc1cccc(Cl)c1)c1ccco1", "outcome": "inactive"}
{"smiles": "COC(=O)CCc1nc2c(C#N)c(-c3ccc(Cl)cc3)ccn2n1", "outcome": "inactive"}
{"smiles": "O=C(CC1CCCC1)OCn1nnc2ccccc2c1=O", "outcome": "inactive"}
{"smiles": "CCCCCCCCCCn1cc(C(C)=O)c(=O)[nH]c1=O", "outcome": "inactive"}
{"smiles": "O=C(N/N=C/c1ccccn1)c1cc([N+](=O)[O-])cc([N+](=O)[O-])c1", "outcome": "inactive"}
{"smiles": "O=C(O/N=C/c1ccc2c(c1)OCO2)c1ccc([N+](=O)[O-])cc1", "outcome": "inactive"}
{"smiles": "CCOC(=O)COc1ccc2c(=O)c(-c3ccccc3)coc2c1", "outcome": "inactive"}
{"smiles": "COc1ccc2c([N+](=O)[O-])c(N3CCCC3)[nH]c2c1", "outcome": "inactive"}
{"smiles": "CC(C)(C)NCc1cc(Br)ccc1OC1CCCC1", "outcome": "inactive"}
{"smiles": "CC(C)(C)c1cc(CN2CCN(CCO)CC2)cc(C(C)(C)C)c1O", "outcome": "inactive"}
{"smiles": "CN(C)CCC(=O)N1c2ccccc2Sc2ccc(C(F)(F)F)cc21", "outcome": "inactive"}
{"smiles": "O=C(NCC1CCCCC1)c1ccco1", "outcome": "inactive"}
{"smiles": "Brc1c(-c2ccc3c(c2)OCO3)nc2ncccn12", "outcome": "inactive"}
{"smiles": "CCn1cc(C(=O)O)c(=O)c2cc(F)c(N3CCN(C(=S)NC(=O)c4ccccc4)CC3)cc21", "outcome": "inactive"}
{"smiles": "CCCNC(=O)NC(=O)COc1ccc2oc3ccccc3c2c1", "outcome": "inactive"}
{"smiles": "CC(C)(C)c1ccc(S(=O)(=O)NNC(=O)c2cc3ccccc3[nH]2)cc1", "outcome": "inactive"}
{"smiles": "CCOC(=O)c1csc(NC(=O)COc2ccc(Cl)cc2Cl)n1", "outcome": "inactive"}
{"smiles": "CCOC(=O)c1ccc(-n2c(CCC(=O)O)ccc2-c2cccs2)cc1", "outcome": "inactive"}
{"smiles": "O=C(COc1ccc2ccccc2c1)Nc1nccs1", "outcome": "inactive"}
{"smiles": "CC(C)Cc1nnc(NC(=O)CCS(=O)(=O)c2ccc(Cl)cc2)s1", "outcome": "inactive"}
{"smiles": "COc1ccc(C(=O)CCS(=O)(=O)c2ccc(C)cc2)cc1OC", "outcome": "inactive"}
{"smiles": "O=C(COC(=O)c1ccccc1)NCc1cccs1", "outcome": "inactive"}
{"smiles": "COCCSc1nnc(NC(=O)CCS(=O)(=O)Cc2ccccc2)s1", "outcome": "inactive"}
{"smiles": "Cc1ccc(OC(=O)c2ccc(Br)o2)cc1", "outcome": "inactive"}
{"smiles": "CC(=O)NCCOC(=O)Nc1sc(=S)n(C)c1C", "outcome": "inactive"}
{"smiles": "O=C(CCNc1cccc(Cl)c1)c1cccs1", "outcome": "inactive"}
{"smiles": "NC(=S)n1[nH]c(-c2ccc([N+](=O)[O-])cc2)c(N=Nc2ccc(O)cc2)c1=O", "outcome": "inactive"}
